# Coupling enz: inhibits coupling enzyme system, counter-screen for aldolase hits; activity change, negative = inhibition, % at 58.2 µM, hits read low; 0.67% of 290,000 active; coupling enzyme system counterscreen, AmpLite Red fluorescence; in the data active means activity change below about -30%
#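 Counterscreen of the coupled detection system alone, without aldolase: glyceraldehyde-3-phosphate coupling enzymes plus AmpLite Red readout. Compounds at 57.5 uM final, 10 min RT preincubation, 20 min RT reaction, fluorescence 525/598 nm.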
# Giardia kill: Giardia lamblia killing; 0.15% of 340,000 active; Giardia lamblia trophozoite viability; activity change, % at 7.66 µM, hits read low; in the data active means activity change below about -80%; inconclusive means between about -30% and that limit;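 further: parasites exposed to compound for two days anaerobically before the ATP read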
#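 Trophozoites 100 cells/well + cpd; 48 hrs, 37 deg C, anaerobic. ATPLite 1-Step added, 15-30 min RT, luminescence read (ATP-based viability).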
# TrxR1 inh: inhibitors of rat thioredoxin reductase 1; 1% of 390,000 active; recombinant rTrxR1, NADPH fluorescence consumption, selenite substrate; O89049; Potency, µM (titrated, usually from 114 µM), inactives show top-dose activity change, negative = inhibition, most hits filed as inhibitors; AID 588453; further: potency means the concentration at half of the fitted maximal effect; nearly all actives have a fitted effect of over 65% in size
# Target sequence (O89049 whole entry, looked up): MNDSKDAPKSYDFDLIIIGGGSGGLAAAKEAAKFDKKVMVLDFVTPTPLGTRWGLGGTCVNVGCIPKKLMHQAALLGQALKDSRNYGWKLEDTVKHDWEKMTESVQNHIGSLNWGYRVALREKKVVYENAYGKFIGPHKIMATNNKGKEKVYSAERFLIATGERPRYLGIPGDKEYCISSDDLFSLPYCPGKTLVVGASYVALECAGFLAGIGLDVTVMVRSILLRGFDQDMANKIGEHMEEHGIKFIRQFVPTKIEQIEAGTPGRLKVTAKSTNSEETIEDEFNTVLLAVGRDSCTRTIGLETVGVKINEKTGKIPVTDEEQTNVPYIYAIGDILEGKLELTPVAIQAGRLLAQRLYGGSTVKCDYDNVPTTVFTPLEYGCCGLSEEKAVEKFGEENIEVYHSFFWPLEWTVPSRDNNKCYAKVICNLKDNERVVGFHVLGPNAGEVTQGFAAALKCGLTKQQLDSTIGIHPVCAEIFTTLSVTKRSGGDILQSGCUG
#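 Rat TrxR1 (90 nM in the dispensed reagent) was pre-reduced with 400 uM NADPH for 5 min at room temperature, then incubated with compound for 15 min. After 400 uM selenite was added, NADPH fluorescence (Ex 340/Em 450 nm) was followed for 8 min.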
# TrxR1 substrate: rat thioredoxin reductase 1 substrate activity | O89049 | purified TrxR1 substrate turnover, NADPH consumption readout | Potency, µM (highest dose often 114 µM), for the others: top-dose activity change, negative = substrate turnover | 0.01% of 390,000 active; further: potency means the concentration at half of the fitted maximal effect; nearly all actives have a fitted effect of over 50% in size
#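 Rat TrxR1, dispensed at 90 nM, was prereduced with 400 uM NADPH (final) for 5 min at ~22 deg C, then incubated with compound 15 min before 400 uM selenite. A first-read NADPH fluorescence drop versus no-compound background flagged substrates.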
# PI4K2A block: inhibitors of human PI4K2A; 0.13% of 420,000 active; AID 1346378; activity change, negative = inhibition, % at 76.9 µM; purified PI4K2A, ADP-Glo luminescence, 1 h; stronger effect = lower value; in the data active means activity change below about -50%; inconclusive means mostly about -30% to -49%;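 further: -100% = wells without enzyme as full effect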
#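 Compounds are screened against recombinant PI4K2A using PI as substrate and ATP, the latter dispensed at 300 microM. Reactions run one hour at ambient temperature before ADP-Glo detection; full inhibition defined by wells lacking enzyme.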
# GALK inhibitor: galactokinase (human) inhibition; 0.007% of 270,000 active; AID 1868; P51570; Purified GALK, Kinase-Glo residual ATP luminescence; Potency, µM (doses to about 57.5 µM), inactives show top-dose activity change, negative = inhibition, usual class: inhibitors; further: potency means the concentration at half of the fitted maximal effect
#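 GALK at 5 nM final was combined with compound, 35 uM ATP and 100 uM galactose in HEPES pH8.0 with MgCl2 and DTT. The reaction ran one hour at room temperature before luminescent ATP detection.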
# * = called active by the depositor; ? = inconclusive; / = not tested or not shown; [ ] = dose if it differs, or a comment. The list is not random: actives were taken first. Their share in the collection is about 1.5%. Unless noted, the call rests on the fitted dose curve; in most records, active means well fitted curve in the direction sought with a large enough effect; inconclusive means small, poorly fitted or top-dose-only effect, or another doubt; inactive means no such curve, though single readings can be large; an effect the other way counts as inactive or inconclusive. Unless noted, on the % scale 0 is the no-effect control and ±100 the full control effect.
SMILES,Coupling enz,Giardia kill,TrxR1 inh,TrxR1 substrate,PI4K2A block,GALK inhibitor
COc1ccc2c3n([n+]([O-])c2c1)CCN=C3c1ccc(Cl)cc1,/,?,12%,3%,2,/
CCOC(=O)c1ccc(NC(=O)CSc2nnc(-c3cc(-c4ccccc4)n[nH]3)n2N)cc1,/,/,/,/,2,/
CC[C@H](C)[C@H](NC(=O)[C@H](CC(=O)O)NC(=O)[C@H](CC(C)C)NC(=O)[C@H](NC(C)=O)C(c1ccccc1)c1ccccc1)C(=O)N[C@H](C(=O)N[C@@H](Cc1c[nH]c2ccccc12)C(=O)O)[C@@H](C)CC,4,/,/,/,/,/
CC(C)N(c1ccc(C=O)cc1)C(C)C,/,/,-11%,-11%,/,/
CSc1nc(-c2ccco2)nn1C(=O)c1ccccc1,-11,1,20µM*,-13%,-5,0%
CCCCCn1c(N)c(C#N)c2nc3ccccc3nc21,-3,-12,9%,103%,8,0%
COc1cc(Br)c(CC(=O)NO)cc1OC,/,/,11%,3%,/,/
COc1cccc(C(c2c(O)nc(SC)n(C)c2=O)c2c(O)nc(SC)n(C)c2=O)c1,8,-7,?,-5%,-1,2%
CCOC(=O)c1c(C)sc(-c2c(-c3ccc(OC)c(F)c3)[nH]c3c2c(=O)[nH]c(=O)n3C)c1O,/,/,-21%,-7%,-1,/
C=CCN(CC=C)c1ccc(/C=C/c2ccnc3ccccc23)cc1,/,/,-10%,-16%,/,/
NC(=O)c1ccc(N=Cc2c(O)ccc3ccccc23)cc1,/,-14,7%,4%,14,/
CN1CCc2c(OCC(=O)N3N=C(c4cccs4)CC3c3ccc(F)cc3)cccc2C1=O (centres undefined),1,14,14µM*,11%,8,-1%
CCCC(=O)Nc1nnc(S(=O)(=O)N(C)Cc2ccco2)s1,0,9,40µM*,-3%,-6,-2%
CCOc1ccc(C(c2c(O)nc(SC)[nH]c2=O)c2c(O)nc(SC)[nH]c2=O)cc1,/,-4,28µM*,-1%,-14,/
COCCCCOc1cc2nc(N3CCCN(C)CC3)nc(NC3CCN(C)CC3)c2cc1OC,/,/,-33%,138%,/,/
CCCOc1ccc(C2C(C(=O)c3ccc(C)o3)=C(O)C(=O)N2CCN2CCOCC2)cc1OC (centres undefined),3,0,50µM*,-6%,5,0%
CC(C)(C)NC(=O)COC(=O)c1cc(F)c(F)cc1Cl,-61*,-7,-2%,3%,10,-2%
Cn1cnc([N+](=O)[O-])c1Sc1nnc(-c2cccnc2)n1C,-2,-20,0.63µM*,6%[57.1 µM],-1,2%
Cc1ccccc1CN1CCCCC(NC(=O)c2cccc(C(F)(F)F)c2)C1=O (centres undefined),/,/,/,/,3,/
Cc1scc(C(=O)N/N=C/c2ccc([N+](=O)[O-])o2)c1C,/,/,/,/,/,-6%
CC(C)(C)C1=CC(=O)C(N2CCOCC2)=CC1=O,-58*,-1,30%[57.1 µM],4%[57.1 µM],-5,-2%
Cc1ccc(S(=O)(=O)/N=C2\C=C(NS(=O)(=O)c3ccccc3)C(=O)c3ccccc32)cc1,/,-1,?,-15%,?,/
CCOC(=O)c1cnc2ccc(OCC)cc2c1NCc1cccnc1,-25,5,7%,11%,-8,1%
Cc1ncc([N+](=O)[O-])n1CCOC(=O)Nc1ccc(Cl)c(Cl)c1,-6,-90*,9%,2%,-2,0%
O=c1ccn(-c2cccc(C(F)(F)F)c2)nc1-c1ccn(-c2ccccc2F)n1,-43*,0,-9%,-13%,16,2%
SMILES,Coupling enz,Giardia kill,TrxR1 inh,TrxR1 substrate,PI4K2A block,GALK inhibitor
CC(C)(C)n1ncc2c(=O)n(Cc3ccc(Cl)cc3F)cnc21,/,/,24%,11%,/,/
C=CCOc1ccc(/C(O)=C2/C(=O)C(=O)N(CCCN3CCOCC3)C2c2ccccc2)cc1 (centres undefined),/,9,25µM*,-7%,5,/
COC1=C(N)C(=O)c2nc(-c3nc(C(=O)O)c(C)c(-c4ccc(OC)c(OC)c4O)c3N)ccc2C1=O,-64*,?,-4%,-17%,?,8.9µM*
CCCCc1cc(=O)oc2cc(OCC(=O)NC(Cc3c[nH]c4ccc(O)cc34)C(=O)O)ccc12 (centres undefined),5,-17,1%,1%,-68*,/
CCc1ccc(NC(=O)C(C)OC(=O)c2cccc(S(=O)(=O)N3CCc4ccccc4C3)c2)cc1 (centres undefined),-45*,-7,20%,0%,0,0%
CC(=O)c1cccc(OCc2cc(C(=O)N(C)CCC3CCOCC3)no2)c1,0,1,8.9µM*,7%,3,0%
Cc1c([N+](=O)[O-])cc(N2C(=O)C=CC2=O)cc1[N+](=O)[O-],/,10,3.2µM*,3%[57.1 µM],-21,/
CCCN1CCC(=O)N(C(CSc2ccc(OC)cc2)CC(C)C)CC1 (centres undefined),2,16,-3%,-4%,/,/
Cc1ccc(S(=O)(=O)n2c3ccccc3c3nnc(C(=O)c4ccccc4)nc32)cc1,-1,/,/,/,/,/
CN(C)CCCOc1ccc2c(c1)Sc1ccccc1CC2=O,-66*,?,-6%,-9%,4,-3%
CCOC(=O)N1CCC(NC(=O)c2ccc3c(c2)N(Cc2ccccc2)C(=O)c2ccccc2S3(=O)=O)CC1,/,/,3%,-7%,-2,/
CN1C(=O)c2cc(NC(=O)Cc3cccs3)ccc2OC[C@@H]2O[C@@H](CC(=O)N[C@H]3CCN(Cc4ccccc4)C3)CC[C@@H]21,/,/,/,/,-1,/
Oc1ccc(NCc2ccc(OCc3ccccc3Cl)cc2)cc1,/,/,45µM*,-11%,?,/
COc1cccc(OC)c1C(=O)NC(C)C12CC3CC(CC(C3)C1)C2 (centres undefined),4,-25,11%,2%,-7,-3%
COc1ccc(C2=Nn3c(nnc3-c3ccccc3O)SC2)c(OC)c1,2,/,/,/,/,/
Oc1ccc(NCc2ccccc2OCc2ccccc2Cl)cc1,/,/,32µM*,-9%,-28,/
CCN(CC)CCN1C(=O)C(=O)/C(=C(/O)c2ccc3c(c2)CC(C)O3)C1c1ccc(OC)cc1 (centres undefined),0,4,45µM*,-18%,14,-3%
c1ccc(Cc2nnc3n2N=C(c2ccccc2)CS3)cc1,-54*,-2,7%,-3%,2,0%
Cc1cc(NS(=O)(=O)c2ccc(NC(=O)/C=C/c3ccc(C)o3)cc2)nc(C)n1,0,-1,28µM*,-15%,-5,-2%
O=C1CN(CCN2CC(=O)NC(=O)C2)CC(=O)N1,/,/,14%,6%,/,/
COC(C/C=C/C(=O)COCc1ccccc1)OC,5,16,?,5%,12,-2%
COc1ccc(-c2cc(C(F)(F)F)nc(S(C)(=O)=O)n2)cc1,-2,-8,10µM*,6%,5,-2%
CN1CCN(C(=O)c2sc(=S)n(-c3ccccc3)c2N)CC1,-48*,-11,-20%,-8%,-21,3%
CC1CCCCC1NC(=O)COCc1cc(-c2cccs2)on1 (centres undefined),4,5,45µM*,4%,-20,0%

# Source: PubChem (National Center for Advancing Translational Sciences (NCATS))
